This excerpt belongs to a sample that is enriched for hits.
Cruzain inh Det: cruzain (T. cruzi) inhibition with detergent. 0.43% of 200,000 active. P25779. AID 1478. Potency, µM, actives largely listed as inhibitors. purified cruzain, Z-FR-AMC fluorescence, 0.01% Triton; also: nearly all actives have a fitted effect of over 40% in size
Target sequence (P25779 123-467 limits assumed): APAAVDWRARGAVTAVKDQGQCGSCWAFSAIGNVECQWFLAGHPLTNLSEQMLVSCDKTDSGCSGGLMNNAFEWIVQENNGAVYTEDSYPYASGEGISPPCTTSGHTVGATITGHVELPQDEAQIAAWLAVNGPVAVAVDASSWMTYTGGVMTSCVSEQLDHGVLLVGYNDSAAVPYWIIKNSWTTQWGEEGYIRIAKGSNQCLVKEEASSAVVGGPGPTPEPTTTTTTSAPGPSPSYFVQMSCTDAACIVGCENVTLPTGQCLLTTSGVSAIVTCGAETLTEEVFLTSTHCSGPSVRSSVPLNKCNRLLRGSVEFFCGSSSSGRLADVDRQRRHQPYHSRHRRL
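Cruzain (1.5 nM) preincubated 15 min at RT with compound in 100 mM sodium acetate pH 5.5, 5 mM DTT, 0.01% Triton X-100. Reaction started with 2 uM Z-FR-AMC; AMC fluorescence (ex 360/em 450 nm) change over 60 s gave rate.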
NS1 inh: influenza NS1 inhibition; Potency, µM (doses to about 46.1 µM); 0.4% of 270,000 active; calls by dose curve; also: actives are rising curves; nearly all actives have a fitted effect of over 50% in size
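Growth recovery, yeast-based: influenza A NS1 expressed in S. cerevisiae causes slow growth, and suppressors are detected by OD600. The parent strain without NS1 is used as positive control.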
Cruzain noTriton: blocks cruzain activity in detergent-free assay; P25779; purified cruzain, Z-FR-AMC fluorescence, no detergent; Potency, µM, usual class: inhibitors; 2.3% of 200,000 active; also: nearly all actives have a fitted effect of over 40% in size
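Purified cruzain at 1.5 nM, pre-incubated 15 min with compound at room temperature in 100 mM sodium acetate pH 5.5, 5 mM DTT, 0.00005% Triton X-100. Reaction started with 2 uM Z-FR-AMC; AMC fluorescence increase over 60 s gives rate.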
A number is an active result; i = inactive; ? = inconclusive; nt = no result shown. Unless noted, calls follow the shape of the dose curve; as a rule, active = well fitted curve in the direction sought with a large enough effect; inconclusive = small, poorly fitted or top-dose-only effect, or another doubt; inactive = no such curve, though single readings can be large; an effect the other way counts as inactive or inconclusive.

SMILES	Cruzain inh Det	NS1 inh	Cruzain noTriton
Cc1cc(C(=O)COC(=O)c2ccc3c(c2)OCO3)c(C)n1CC1CCCO1 (stereo unspecified)	nt	i	nt
Cc1cc(=O)oc2c(CN(C)Cc3ccccc3)c(O)ccc12	20µM	i	?
Cc1ccc(C)n1-c1ncn[nH]1	i	?	i
c1ccc2sc(N3CCN(Cc4ccc5c(c4)OCO5)CC3)nc2c1	i	nt	i
COCCNC(=S)Nc1cc2oc3ccccc3c2cc1OC	nt	i	nt
O=C(COC(=O)c1cc(-c2ccccc2)nc2ccccc12)Nc1ccc2c(c1)OCO2	i	i	?
Cc1ccc(S(=O)(=O)N2CCC(=O)N(C(COCc3ccc(C(F)(F)F)cc3)Cc3ccccc3)CC2)cc1 (stereo unspecified)	i	?	i
O=C(Nc1ccc(N2CCCCC2)cc1)c1ccc(F)cc1F	nt	i	nt
COc1ccc(S(=O)(=O)N2CCN(c3c(C)cccc3C)CC2)cc1OC	i	i	i
CCCc1cc(C(=O)Nc2sc(C)c(C)c2C(=O)OCC)no1	i	i	20µM
Cc1ccc(NC(=O)c2nsc(Cl)c2Cl)cc1	nt	i	nt
CC(=O)Nc1ccc(-c2nc3ccc(NC(C)=O)cc3o2)cc1	nt	i	nt
Cc1ccc2c(CC(=O)Nc3ccc(S(=O)(=O)N4CCCCC4C)cc3)coc2c1 (stereo unspecified)	i	nt	25.1µM
CC(NC(=O)Cn1c(=O)oc2cc(S(=O)(=O)N3CCCC3)ccc21)c1ccccc1 (stereo unspecified)	i	i	?
CN(C)c1ccc(-c2noc(C3CC(=O)N(c4ccc5c(c4)OCCO5)C3)n2)cc1 (stereo unspecified)	i	nt	i
COc1ccc(C2Nc3ccc4ccccc4c3-c3c2c(=O)oc2ccccc32)cc1 (stereo unspecified)	i	i	10µM
CC(=O)Nc1ccc(NC(=O)c2c(-c3ccccc3)noc2C)cc1	i	nt	i
O=C(Nc1c(C(=O)N2CCN(c3ccccc3F)CC2)oc2ccccc12)c1ccccc1F	i	nt	20µM
NC(N)=NS(=O)(=O)c1ccc(NC(=S)NC(=O)c2sc3ccccc3c2Cl)cc1	i	i	10µM
O=C(CN1CCCC1)N/N=C/c1ccc(-c2cccc(Cl)c2)o1	i	i	i
CNC(=O)c1[nH]cnc1C(=O)Nc1ccc(C)cc1	i	i	i
O=C1Nc2cc(C(=O)NCC3CCCO3)ccc2S/C1=C/c1ccccc1F (stereo unspecified)	nt	i	nt
O=C(O)c1ccc2nc(-c3ccco3)c(-c3ccco3)nc2c1	nt	i	nt
O=S(=O)(c1ccc(-c2ccon2)s1)N1CCCC1	nt	i	nt
Nc1cc2c(nc3c4ccccc4c(N)cc3[n+]2-c2cccc3ccccc23)c2ccccc12 (tested in a mixture with another compound)	i	i	1.3µM
SMILES	Cruzain inh Det	NS1 inh	Cruzain noTriton
O=C(Cn1nnc(-c2ccccc2Cl)n1)N/N=C/c1ccc(-c2cccc(Cl)c2)o1	i	i	32µM
O=C(Nc1ccc(N2CCCC2)cc1)c1cccc(-c2cc3ccccc3oc2=O)c1	i	?	4µM
COc1ccc(-c2cc3ccccc3c(=O)o2)cc1	i	nt	i
CCCOc1ccc(C2C(=O)N(C3CCCCC3)CC(=O)N2CCC2=CCCCC2)cc1OC (stereo unspecified)	i	nt	i
Cc1cccc2c1-c1sc(C(=O)NCCc3ccc(Cl)cc3)cc1CO2	i	nt	25.1µM
CCOc1ccc(S(=O)(=O)Nc2ccc3c(c2)c(C(C)=O)c(C)n3S(=O)(=O)c2ccc(OCC)cc2)cc1	i	nt	?
S=C(NCCN(C1CCCCC1)C1CCCC1)Nc1cccc(Cl)c1	nt	i	nt
CC(=O)N1CCN(c2ccc(NC(=O)c3ccc4ccccc4c3)cc2)CC1	nt	i	nt
CS(=O)(=O)N1CCN(c2ccccc2NC(=O)c2cc(Br)ccc2Cl)CC1	nt	i	nt
COc1ccc(Cl)cc1Nc1nc(-c2sc(NC(=O)c3ccccc3)nc2C)cs1	i	i	6.31µM
CC1(OC(=O)CCc2ccccc2)C(=O)C=C2C=C(c3ccsc3)OC=C2C1=O (stereo unspecified)	i	1.26µM	i
Fc1ccccc1Sc1ccccc1CNC1=NCCN1	i	i	i
CC(C)c1ccc(NC(=O)Cn2c(=O)n(Cc3nc(-c4ccccc4)no3)c(=O)c3cc4c(cc32)OCO4)cc1	i	nt	12.6µM
COc1cccc(NC(=O)C2C3CCC4C(CCC32)C4(Cl)Cl)c1 (stereo unspecified)	i	i	i
COc1ccccc1NC(=O)c1nc[nH]c1C(=O)Nc1ccccc1OC	i	i	10µM
O=C(Nc1cccc(-c2csc(Nc3ccc(Cl)cc3)n2)c1)c1ccccc1	nt	i	nt
COc1ccc(NC(=O)C2C3CCC4C(CCC32)C4(Cl)Cl)cc1 (stereo unspecified)	i	i	25µM
Cc1csc(SCC(=O)NC(=O)Cc2ccccc2)n1	i	i	i
CCOc1ncccc1C(=O)N1CCN(S(=O)(=O)c2ccc3ccccc3c2)CC1	nt	i	nt
S=C(NCCC(c1ccccc1)c1ccccc1)Nc1cccc(Cl)c1	i	i	15.8µM
O=c1[nH]c2cc(Br)cnc2nc1/C=C(\O)c1ccc(F)cc1	i	i	25.1µM
Cc1ccc(C(=O)ON=C2CCN(c3ccc([N+](=O)[O-])cc3)CC2)cc1	i	i	32µM
CC1(OC(=O)CCc2ccccc2)C(=O)C=C2C=C(c3ccc(C#N)cc3)OC=C2C1=O (stereo unspecified)	i	nt	i
COc1ccccc1CNc1ccnc(-c2ccoc2)n1	i	nt	i
CCC(=O)NNc1ncnc2c1cnn2-c1ccc(C)c(Cl)c1	i	nt	i
SMILES	Cruzain inh Det	NS1 inh	Cruzain noTriton
CCOc1cc(S(=O)(=O)NCC2CCCO2)ccc1F (stereo unspecified)	nt	i	nt
COc1ccc(OC)c(Nc2nc(-c3sc(NC(=O)c4ccccc4)nc3C)cs2)c1	i	i	?
COc1ccc(NC(=O)C2=C(C)Nc3nc(SC)nn3C2c2cc(OC)ccc2OC)cc1 (stereo unspecified)	i	nt	i
O=c1oc2ccccc2c2c1C(c1ccc(Cl)cc1)Nc1ccc3ccccc3c1-2 (stereo unspecified)	i	i	3.98µM
Cc1ccc(-c2nnn(CC(=O)NCC3CC3)n2)o1	i	i	i
O=C(NCc1ccccc1)c1ccc(NC(=O)N2CCSc3ncccc32)cc1	i	nt	i
CCOC(=O)c1cc2c(=O)n3ccccc3nc2n(CC2CCCO2)c1=NC(=O)c1ccc(OCC)cc1 (stereo unspecified)	i	nt	i
O=C(Cn1c(=O)oc2cc(S(=O)(=O)N3CCCC3)ccc21)NC1CCCc2ccccc21 (stereo unspecified)	i	i	25.1µM
CCOC(=O)COc1nc2c(c(-c3ccco3)c1C#N)CCc1ccccc1-2	nt	i	nt
CCOc1cc(C2CC(=O)Nc3nc(SCc4ccccc4)[nH]c(=O)c32)ccc1O (stereo unspecified)	i	nt	i
O=C1c2cccc(O)c2C(=O)c2c(O)cccc21	i	i	i
C[C@]12CCC3C(CCC4=C/C(=N/OCC(=O)NC(CCC(=O)O)C(=O)O)CC[C@@]43C)C1CCC2O (stereo partly specified)	nt	i	nt
COc1ccc(C(=O)C2CN(c3ccccc3)CC2c2ccc(Cl)cc2)cc1 (stereo unspecified)	i	i	16µM
CC(=O)c1cccc(OCC(=O)N2CCCc3ccccc32)c1	nt	i	nt
COc1ccc(-c2cc(C(=O)OCC(=O)c3cccc([N+](=O)[O-])c3)c3cc(C)ccc3n2)cc1	i	i	10µM
CN(Cc1ccccn1)Cc1cn(Cc2ccccc2)nc1-c1ccc2c(c1)OCO2	nt	i	nt
CCCCC#Cc1ccc(C(=O)NNC(=O)Nc2ccccc2)o1	nt	i	nt
COc1ccc(N(C)C(=O)CC2(CC(=O)O)CCCCC2)cc1	i	i	i

Screening results as filed in PubChem BioAssay.
